# Sampled rows, rich in hits. Any-hit rate of the full collection: about 2.8%.
# IP6K1 inhibitor: inhibitors of human IP6K1 | Q92551 | IP6K1 kinase, ADP-Glo luminescence, 2 h; hits give low values | activity change, % (series mostly up to about 58 µM) | actives 0.81% (n = 140,000); in the data active = activity change below about -25%; also: % is scaled to controls: 0 for no effect and ±100 for the full control effect
#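 ADP-Glo luminescence measures ADP made by human IP6K1 during a 2 h RT reaction with ATP/IP6 (mix at 1.3 mM/130 uM); top library doses 57.5 and 19.1 uM final.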
# KDM5B inhibitor: blocks human KDM5B histone demethylase activity. actives 2.6% (n = 220,000). AID 1347165. Q9UGL1. KDM5B demethylase, FDH-coupled NADH fluorescence (FDH is formaldehyde dehydrogenase). Potency, µM (titrated, usually from 57.7 µM), actives largely listed as inhibitors; also: potency is read from the fitted curve at half-maximal effect; 0% is about no effect; nearly all actives have a fitted effect of over 70% in size
#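 Coupled FDH/NAD⁺ fluorescence readout. KDM5BΔAP 200 nM final; compound titration, 10 min RT preincubation; substrate mix 12.5 µM H3K4me3, 25 µM 2-OG, 50 µM Fe(II), 100 µM ascorbate, 0.25 mM NAD⁺, 0.25 U/mL FDH; ΔRFU over 30 min.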
# IP6K1 conf: confirmation of human IP6K1 inhibitors | shares compounds with IP6K1 inhibitor | recombinant IP6K1 kinase, ADP-Glo luminescence, 2 h | Potency, µM (top dose mostly 49 µM), without a hit: at the top dose activity change, negative = inhibition, hits mostly inhibitors | actives 13% (n = 1,200) | AID 1645852; also: potency is read from the fitted curve at half-maximal effect; % is scaled to controls: 0 for no effect and ±100 for the full control effect; nearly all actives have a fitted effect of over 65% in size
# * = called active by the depositor; i = inactive; ? = inconclusive; nt = no result shown; ! = not active in a repeat; [ ] = remark or other dose. Unless noted, calls follow the shape of the dose curve; as a rule, active = well fitted inhibition curve with a large enough effect; inconclusive = small, poorly fitted or top-dose-only effect; inactive = no such curve, though single readings can be large or run the other way.
SMILES,IP6K1 inhibitor,KDM5B inhibitor,IP6K1 conf
O=C1CC(c2ccccc2)Cc2[nH]c(=O)c(C(=O)Nc3cccc(F)c3)cc21 (stereo not drawn),-93*,?,0%
Cc1cn2nc(C(=O)NCc3cccc(Cl)c3)cc2c(N2CCCC2)n1,10,25µM*,nt
O=C1c2c(O)ccc(O)c2C(=O)c2c(NCCNCCO)ccc(NCCNCCO)c21,-39*,nt,?
CCC(=O)Nc1ccccc1-c1nc2ccccc2n(CC(=O)Nc2ccccc2)c1=O,nt,i,nt
O=C(O)c1ccnc(-c2ccnc(NCc3noc(C4CCCC4)n3)n2)c1,-8,?,nt
COc1nccnc1NC1CCN(C(=O)c2ccc3[nH]ccc3c2)CC1,-7,?,nt
COc1ccc(F)cc1-c1cccc(C(=O)NCC(=O)NC2CCCCCC2)c1,2,nt,nt
Cc1cccc(C(=O)N2CCCC(c3noc(-c4cc5c(=O)[nH]c(C)cn5n4)n3)C2)c1 (stereo not drawn),0,i,nt
COc1cccc(-c2ccc(CN3CCCC(NC(=O)c4ccccc4)C3)cc2)c1 (stereo not drawn),-5,nt,nt
Cc1occc1-c1nnc(SCC(=O)NC(C)c2ccc3c(c2)OCCO3)n1-c1ccccc1 (stereo not drawn),nt,i,nt
COc1ccccc1Oc1c(C)oc2cc(OC(C)=O)ccc2c1=O,nt,i,nt
COc1cc2c(cc1OC)-c1c(c(C(=O)Nc3ccncc3)nn1-c1ccccc1F)C2,nt,i,nt
CN(Cc1ccccc1)c1ncc2c(n1)CC(C)(C)CC2NC1CCOCC1 (stereo not drawn),-1,?,nt
O=C(NCCc1ccc(F)cc1)C(=O)NCC(c1cccs1)S(=O)(=O)c1ccccc1 (stereo not drawn),-30*,i,-3%
Cc1cccc(CC(=O)Nc2cccc(-c3nc4cccnc4s3)c2)c1,30,?,nt
CCOC(=O)c1ccc(NC(=O)CSc2nc(CCSC)c(C)[nH]2)cc1,nt,i,nt
C[C@]1(CO)C2CC[C@@H](O)[C@@H](CC(=O)NCc3ccccc3)[C@]2(C)CC[C@H]1OC(=O)NC1CCCCC1 (stereo partly drawn),1,i,nt
O=C(CCS(=O)(=O)c1ccccc1)N(Cc1cccnc1)c1nc2ccc(F)cc2s1,-26*,?,-12%
CCOP(=O)(OCC)c1nc(-c2ccc([N+](=O)[O-])cc2)oc1NCc1ccc(C)cc1,nt,i,nt
Cc1ccc2oc([C@H]3CCN(Cc4cccc(Cl)c4)C3)nc2c1,18,?,nt
CCOC(=O)c1c(S(=O)(=O)NCC(=O)N2CCC(C)CC2)c(C)n(C)c1C,nt,i,nt
O=C(NCC1CC1)c1cc(-c2cccs2)c2cccn2n1,-9,nt,nt
Cc1nc2cnccn2c1C(=O)NCC1CCCCC1,12,nt,nt
CC(=O)c1c(C)nn(CC(=O)N2CCN3C(=O)CN(C)C(=O)C3C2)c1C (stereo not drawn),-10,i,nt
Cc1nc2scc(CC(=O)NCc3ccco3)n2c(=O)c1-c1cc(C)n(-c2cccc(F)c2)n1,6,?,nt
SMILES,IP6K1 inhibitor,KDM5B inhibitor,IP6K1 conf
CN(C)C(=O)c1ccc(I)cc1,nt,i,nt
CNC(=O)c1cccc(-c2cnc3[nH]cc(CC(=O)N(C)c4ccccc4)c3c2)c1,-29*,i,?
CN(C)C[C@@H]1CN(c2ccccn2)C[C@H]1NC(=O)c1ccc(C#N)cc1,-6,i,nt
Cc1ccsc1C(=O)N1CCC(c2nc(CCOc3ccc(F)cc3)no2)C1 (stereo not drawn),9,nt,nt
CCOc1ccc(C2Cn3nnc(-c4nc(-c5ccncc5)no4)c3CO2)cc1 (stereo not drawn),0,i,nt
Cc1ccc(-c2noc(CNC(=O)c3ccccc3)n2)cc1,-31*,i,?
O=C1CC(c2noc(-c3ccoc3)n2)CN1C1CCCCC1 (stereo not drawn),0,i,nt
Cc1ccc(C)c(Cn2c(N3CCN(C/C=C/c4ccccc4)CC3)nc3c2c(=O)[nH]c(=O)n3C)c1,nt,i,nt
Cc1ccc(C(=O)OCc2nnc(-c3ccc(Cl)cc3)o2)s1,nt,i,nt
COc1cccc(NC(=O)c2cnc(SCC(=O)N3CCCc4ccccc43)n(C)c2=O)c1,-27*,i,-3%
O=C(Nc1cccc(-c2nnc3n2CCCC3)c1)c1cc(-c2ccccc2)n[nH]1,12,?,nt
CC(C)(C)c1ccc(CS(=O)CCC(=O)Nc2ccccc2)cc1 (stereo not drawn),nt,i,nt
CC1(C)CC(NC(=O)Cn2nc(-c3ccc(Cl)cc3)c3ccccc3c2=O)CC(C)(C)N1,nt,i,nt
Cc1ccc(C(=O)N2CCC(Cc3nc(C(C)C)no3)CC2)cc1C,-27*,i,-8%
CCOC(=O)c1ccc(NC(=O)CSc2nc3cc4ccccc4cc3[nH]2)cc1,-26*,?,15%
COc1ccc(C)cc1Nc1c2c(nc3ccccc13)CCC2,-10,i,nt
CCCC(=O)NCc1cc2c(nc1OC)CN(C1CCCC1)C2=O,-1,i,nt
Cc1ccc([S+](=O)([O-])N2CCC(N3C(=O)c4c(c(C)nn4-c4ccccc4)C3C)CC2)cc1 (stereo not drawn),5,nt,nt
Cn1ncc2c(C(=O)NCc3ccccc3)cc(-c3ccccc3F)nc21,-1,nt,nt
CCn1c(=O)c2sccc2n(CC(=O)NCc2ccc(F)cc2Cl)c1=O,nt,i,nt
CC(C)c1noc(CC2CCN(C(=O)Cc3ccc(F)cc3)CC2)n1,-26*,i,-18%
Cc1ccc(-c2nc(S(=O)(=O)c3ccc(Cl)cc3)c(N3CCCCC3)o2)cc1,-34*,?,?
Cc1ccc(C(=O)Nc2ccc(S(=O)(=O)O)c3cc(S(=O)(=O)O)cc(S(=O)(=O)O)c23)cc1NC(=O)c1cccc(NC(=O)Nc2cccc(C(=O)Nc3cc(C(=O)Nc4ccc(S(=O)(=O)O)c5cc(S(=O)(=O)O)cc(S(=O)(=O)O)c45)ccc3C)c2)c1,-95*,nt,3.3µM*
CCC(NC(C)=O)c1cccs1 (stereo not drawn),nt,i,nt
O=C(c1nnn2c1COC(c1ccc(Cl)cc1)C2)N1CCN(C(=O)C2(c3ccccc3)CC2)CC1 (stereo not drawn),-8,i,nt
SMILES,IP6K1 inhibitor,KDM5B inhibitor,IP6K1 conf
Cn1c(COc2ccc3c(c2)CCCC3)nnc1SCC(=O)NC1CCCCC1,nt,i,nt
O=C(Cc1c[nH]c2ncc(-c3cccc(Cl)c3)cc12)NCc1cccnc1,-27*,?,?
CC(=O)c1ccc(N2CCN(CCS(=O)(=O)c3ccccc3)CC2)cc1,nt,i,nt
O=C(NCc1ccc(C(=O)N2CCCC2)cc1)C1CCCCC1,nt,i,nt
COc1cccc2c(=O)cc(CSCC(=O)Nc3cccc(Cl)c3)[nH]c12,nt,i,nt
CC(C)n1nc(OC(C)(C)C(=O)Nc2cccnc2)c2cc(CN3CCOCC3)ccc21,-4,?,nt
CCOC(=O)c1cc(N)ccc1N1CCOCC1,nt,i,nt
CC(C(=O)Nc1nccs1)N1CCN(c2nccnc2C#N)CC1 (stereo not drawn),-4,i,nt
CC(=O)Nc1ncc([N+](=O)[O-])s1,9,nt,nt
Cc1nc(/C=C/C(=O)NC(C)C23CC4CC(CC(C4)C2)C3)cs1 (stereo not drawn),nt,i,nt
CN(c1cc(=O)c2ccnc(N3CCOCC3)c2o1)C1CCOCC1,-17,?,nt
Cc1ncc(-c2ccc(C)c(S(=O)(=O)Nc3cccc(Cl)c3)c2)o1,nt,i,nt
O=C(NC1CCCCC1)c1cccc(Nc2cc(-c3cccc(F)c3)ncn2)c1,nt,i,nt
c1ccc2c[n+](Cc3cccc4ccccc34)ccc2c1,nt,i,nt
CC(C)c1nc2c(c(-c3ccc(Cl)cc3)n1)CN(C(=O)c1ccccc1Cl)CC2,-6,nt,nt

# Screening results from PubChem.
